# Sampled rows, rich in hits. Any-hit rate of the full collection: about 2.1%.
# Avidin fluor – green autofluorescence of compounds with avidin beads – biophysical, 488/530 nm, flow cytometry, artefact control, profiling panel. compound fluorescence 488/530 nm; active compounds read high. fluorescence (KMESF) at 10 µM. 0.38% of 220,000 active. AID 1775, 2009; in the data active means fluorescence above about 47
# GSH fluor – compound fluorescence on glutathione beads, profiling panel, artefact control, biophysical, 488/530 nm, flow cytometry | GSH beads flow cytometry, compound fluorescence 488/530 nm; active compounds read high | fluorescence (KMESF) at 10 µM | 0.25% of 190,000 active | AID 1776, 2009; in the data active means fluorescence above about 89;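 further: glutathione beads carrying GST-tagged Bcl family fusion proteins plus one bare bead set; values are compound well signal with DMSO vehicle wells as background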
# EP2 mod – EP2 receptor modulators, cAMP readout, primary screen, cell-based, HTRF cAMP, PGE2 stimulation | Prostaglandin E2 receptor EP2 subtype (Homo sapiens), P43116 | EP2-expressing cells, cAMP HTRF FRET, PGE2 co-stimulation | induction, % at 25 µM | 0.83% of 260,000 active | AID 940, 2007;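 active means compounds whose cAMP rise, as percent of the full-agonist control response, exceeds 60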;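 further: rat C6 glioma line stably carrying human EP2 under a CMV promoter; the protocol text gives 20 µM as final concentration; 100% = response of wells given 1 µM PGE2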
# Target sequence (P43116 whole entry, looked up): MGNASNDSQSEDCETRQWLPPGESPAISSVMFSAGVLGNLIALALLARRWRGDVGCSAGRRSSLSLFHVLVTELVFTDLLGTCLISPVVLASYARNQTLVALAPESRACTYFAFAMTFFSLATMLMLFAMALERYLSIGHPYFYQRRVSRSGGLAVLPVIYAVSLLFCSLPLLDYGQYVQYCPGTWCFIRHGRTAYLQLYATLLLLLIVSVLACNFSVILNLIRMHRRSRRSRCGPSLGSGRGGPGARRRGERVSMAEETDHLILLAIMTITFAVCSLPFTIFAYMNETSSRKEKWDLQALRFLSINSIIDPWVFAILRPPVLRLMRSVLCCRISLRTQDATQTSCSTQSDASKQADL
# HMGR II inh – inhibitors of E. faecalis class II HMGR, primary screen, biochemical, Enterococcus faecalis | HMG-CoA reductase (Enterococcus faecalis, mvaE) | purified E. faecalis HMGR, NADPH absorbance 340 nm kinetic | inhibition, % at 10 µM | 0.41% of 190,000 active | AID 1066, 2008;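 active means inhibition above a set limit, the median over all tested compounds plus 3 SD, cut at about 9.5% in these data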;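 further: enzyme runs in reverse so mevalonate oxidation gives rising NADPH absorbance; 0% = complete reaction with DMSO and 100% = background rate lacking mevalonate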
# PGE2 EP2 inh – human EP2 receptor antagonists, primary screen, TR-FRET cAMP, C6 glioma cells; Prostaglandin E2 receptor EP2 subtype (Homo sapiens), P43116; C6 glioma cells expressing human EP2; cells stimulated with saturating PGE2; inhibition, % at 25 µM; 0.52% of 260,000 active;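 active means percent inhibition above 40 after rounding to a whole number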;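 further: rat C6 glioma host cells with rolipram phosphodiesterase inhibitor present; the protocol text gives 20 µM as final concentration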
# EP2 cAMP induct – cAMP induction in EP2, EP4, beta2-AR and parental cells, confirmation, counter-screen for EP2 modulator project, cell-based, five parallel assays, C6 glioma, HEK293; shares compounds with EP2 mod; cAMP HTRF induction; plus low (about EC15) PGE2 agonist; calls only at 20 µM (by protocol); 47% of 1,300 active;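 active means cAMP induction above 50% in the main assay while under 30% in all four parallel counter assays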;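 further: rat C6 glioma cells stably expressing human EP2 receptor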
# The depositor's hits bear a star; i = inactive; . = no result shown; + = active, no number.
SMILES,Avidin fluor,GSH fluor,EP2 mod,HMGR II inh,PGE2 EP2 inh,EP2 cAMP induct
CCOc1ccccc1-c1nc2c(C(C)(C)C)nn(C)c2c(=O)[nH]1,9,51,84*,-6,15,+
CCOC(=O)C1CCCN(C(=O)c2ccc(C)cc2O)C1 (stereo unspecified),16,14,66*,0,5,i
O=C(NCc1ccc(F)cc1)c1ncoc1-c1cccs1,.,.,-69,.,.,.
COc1ccc(N(Cc2ccccc2)S(=O)(=O)c2ccc(C)cc2)cc1,21,10,69*,-3,4,+
Cc1ccc(OCC(=O)c2cc(C)c(C)cc2C)c([N+](=O)[O-])n1,7,42,-18,-7,7,.
Cc1nc(SCc2ccccc2)nc2c1CCCC2,.,.,54,.,13,.
O=C(Nc1nc(-c2ccccc2)c(-c2ccccc2)s1)c1ccc(S(=O)(=O)N2CCCC2)cc1,9,33,27,-3,.,.
O=C(CN1CCC(c2nc3ccc(Cl)cc3[nH]2)CC1)Nc1ccccc1F,.,.,-73,.,10,.
N#CC(=NCCO)C1=C(O)c2ccccc2C1=O,.,.,-3,.,12,.
O=C1c2ccccc2C(=O)N1c1cccc(-c2nc3ccccc3o2)c1,10,10,28,-5,13,.
O=c1cc2c(nn1Cc1c(Cl)cccc1Cl)-c1ccccc1CC2,11,32,78*,-7,8,+
O=C(c1ccccc1Cl)N(Cc1nc2ccccc2c(=O)[nH]1)C1CCCCC1,.,.,25,.,10,.
COc1ccccc1-n1c(C)ccc1C,.,.,6,.,11,.
COc1cc(OC)cc(-n2nnnc2SCC(=O)Nc2cc(C)ccc2OC)c1,.,.,-6,.,15,.
Cc1cc([N+](=O)[O-])c(C)c(Br)c1C,.,.,52,.,15,i
O=c1c2ccccc2nc(-c2ccco2)n1Cc1ccccc1,10,44,27,-1,-1,.
C(=N/n1c2ccccc2c2ccccc21)/c1ccco1,8,23,65*,-1,12,+
COc1ccc(C2=Nn3c(nnc3-c3ccccc3OC)SC2)cc1OC,7,28,74*,-4,8,i
S=c1[nH]nc(C23CC4CC(CC(C4)C2)C3)n1Cc1ccco1,11,33,73*,0,23,+
CCc1ccccc1NC(=O)CSc1nc2ccc(OC)cc2cc1C#N,.,.,21,.,24,.
CN(C(=O)Cn1c2ccccc2c(=O)c2ccccc21)c1nc2c(s1)CCc1occc1-2,.,.,0,.,5,.
CCN(Cc1ccccc1)C(c1cc2cc(C)ccc2[nH]c1=O)c1nnnn1CCOC (stereo unspecified),14,24,27,-5,12,.
CCN(CC(=O)NCc1ccc(F)cc1)Cc1cc(=O)n2ccsc2n1,25,10,22,2,3,.
CCOC(=O)C1=C(C)N(C)C(C)=C(C(=O)OCC)C1c1ccccc1,5,32,67*,1,10,+
N#CC1=C(N)S[C@H](C(=O)C23CC4CC(CC(C4)C2)C3)[C@H]1c1ccncc1,10,51,66*,1,11,i
SMILES,Avidin fluor,GSH fluor,EP2 mod,HMGR II inh,PGE2 EP2 inh,EP2 cAMP induct
Clc1ccc(-c2nn3c(-c4ccccc4)nnc3s2)cc1,33,23,73*,-5,5,+
C=C(C)CCn1c(Br)nc2c1c(=O)[nH]c(=O)n2C,.,.,17,.,14,.
Cc1cccc(OCc2n[nH]c(=S)n2Cc2ccccc2)c1,10,19,51,-10,2,i
CCCCOC(=O)n1c(=S)oc2cc(Cl)ccc21,34,11,71*,-3,13,i
Cc1cc(Cl)ccc1OCC(=O)Nc1nnc(C(C)C)s1,.,.,-5,.,12,.
CCOP(=O)(OCC)c1nc(-c2ccc(C)cc2)oc1NCc1ccccc1,15,10,81*,-4,10,+
CCCc1ccc(Oc2c(-c3ccc(O)c(C)c3O)n[nH]c2C)cc1,10,11,-44,3,28,.
CC(C)Oc1ccc(C(=O)Nc2nnn(C)n2)cc1,.,.,-23,.,5,.
CCCc1cc(=O)n2[nH]c(NCc3cccs3)nc2n1,33,45,71*,1,-1,i
CCOC(=O)c1ccccc1NC(=O)C1COc2ccccc2O1 (stereo unspecified),10,8,72*,0,11,+
CCc1ccc(C2=Nn3c(nnc3-c3cccs3)SC2)cc1,10,6,89*,-10,15,+
C/C=C(\C)c1nnc(NC(=O)OCC)s1,8,59,90*,-7,11,i
N#Cc1ccccc1CN1C(=O)CSC1=O,.,.,8,.,19,.
CSc1nc2ccc(S(=O)(=O)N3CCOCC3)cc2s1,11,30,-13,-3,4,.
COC(=O)c1c(NC(=O)Cc2cccs2)sc2c1CCC(C)C2 (stereo unspecified),19,24,51,-5,22,i
Cc1noc(C)c1CSc1ncnc2sc(C)c(C)c12,.,46,63*,1,6,+
O=C(O)[C@@H]1[C@H](C(=O)O)[C@@H](C(=O)O)C[C@H]1C(=O)O,.,.,61*,.,13,i
CN(Cc1cc(Br)cc(Br)c1O)Cc1c(O)ccc2ccccc12,.,.,62*,.,35,i
COc1ccc(/C=N/N(C(C)=O)c2nc(-c3ccc(C)cc3)cs2)cc1,4,26,37,-3,9,.
C=CCn1c(SCc2c(C)noc2C)nc2sc(C)c(C)c2c1=O,12,37,62*,-2,8,+
CCOC(=O)c1c(NC(=O)CSc2ncnc3[nH]ncc23)sc2c1CCC(C)C2 (stereo unspecified),11,12,66*,1,7,i
COc1ccc2cc(CN(CCO)C(=S)Nc3ccccc3OC)c(=O)[nH]c2c1,.,.,-9,.,12,.
CC1(C)C2CC[C@]3(C)C(CC=C4[C@@H]5C[C@@](C)(CO)[C@@H](O)C[C@]5(C(=O)O)CC[C@]43C)[C@@]2(C)CC[C@@H]1O (stereo partly specified),.,.,.,.,17,.
C=CCOc1ccccc1CNc1cccc(F)c1,5,10,72*,-1,10,i
CC(=O)Oc1ccc2ccccc2c1C(NC(=O)Cc1ccccc1)c1ccccc1 (stereo unspecified),5,37,65*,0,3,i
COc1ccc(OC(=O)c2cccc([N+](=O)[O-])c2)c(C(=O)/C=C/c2cccs2)c1,11,65,77*,0,11,i
COc1ccc(C2(C(=O)NC(C)Cc3ccccc3)CCOCC2)cc1OC (stereo unspecified),.,.,-5,.,7,.

# Assay outcomes deposited in PubChem BioAssay by several laboratories.
